HepG2 tox-1 – kills HepG2 cells in TGF-b inhibitor counter-screen; HepG2 CAGA-GFP viability, ATP luminescence, 18 h; Potency, µM (doses to about 46.1 µM), for inactives: top-dose activity change, negative = cytotoxicity, most hits filed as cytotoxic; hit rate 0.76% among 410,000; AID 588856
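HepG2 CAGA-GFP cells (1000/well, DMEM with 1% FBS) received compound, then TGF-beta at 500 pg/mL final, and were incubated 18 hours at 37 degrees C. Viability was read by CellTiter-Glo luminescence. Media-only wells were set as complete cell-killing and DMSO as no toxicity.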
GLP-1R agonist – agonists of human GLP-1 receptor; P43220; HEK293 GLP-1R CRE-luciferase, luminescence, 4-6 h; cells express a hypersensitive GLP-1R form; Potency, µM (highest dose often 45.6 µM), for inactives: top-dose activation, most hits filed as activators; hit rate 0.007% among 380,000; AID 624172; note: % of control where 0% means no effect
Target sequence (P43220 whole entry, looked up): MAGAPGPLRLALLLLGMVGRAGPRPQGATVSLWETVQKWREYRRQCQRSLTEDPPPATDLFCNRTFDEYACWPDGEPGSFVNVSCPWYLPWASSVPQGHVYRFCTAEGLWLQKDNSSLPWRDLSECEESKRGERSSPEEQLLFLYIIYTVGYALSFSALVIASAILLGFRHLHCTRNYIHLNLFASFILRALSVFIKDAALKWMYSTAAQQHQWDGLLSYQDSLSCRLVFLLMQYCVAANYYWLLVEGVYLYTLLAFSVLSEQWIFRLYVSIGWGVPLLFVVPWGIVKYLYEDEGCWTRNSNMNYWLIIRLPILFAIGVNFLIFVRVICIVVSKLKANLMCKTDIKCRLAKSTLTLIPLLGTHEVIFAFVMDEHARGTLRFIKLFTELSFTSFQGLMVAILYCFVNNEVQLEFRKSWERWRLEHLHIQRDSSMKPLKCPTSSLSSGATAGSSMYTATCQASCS
GLP1R inv ag – GLP-1 receptor (human) inverse agonism | P43220 | HEK293 GLP-1R CRE-luciferase, luminescence, 24 h; GLP-1R form is constitutively active | Potency, µM (doses to about 38.3 µM), inactives show at the top dose activity change, negative = inhibition, hits mostly inhibitors | hit rate 1.6% among 410,000; note: % is set by controls: 0 for no effect and ±100 for the full control effect; nearly all actives have a fitted effect of over 55% in size
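Using stably transfected HEK293 (constitutively active GLP-1R, cAMP-luciferase reporter), compounds were incubated 24 hr and luciferase measured by luminescence.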
S2 tox – reduces viability in counter-screen for ATXN expression inhibitors. S2 cells (HEK-293 line with an ATXN2-luciferase reporter) viability, CellTiter-Fluor protease fluorescence, 24 h. Potency, µM (highest dose often 56.7 µM), hits mostly cytotoxic. hit rate 0.49% among 400,000. AID 651635; note: nearly all actives have a fitted effect of over 40% in size
ATXN2 expr inh – ATXN2 expression inhibition; Potency, µM (highest dose often 57 µM), inactives show at the top dose activity change, negative = inhibition, most hits filed as inhibitors; hit rate 0.72% among 360,000; AID 1745845; HEK-293 ATXN2-luciferase reporter, luminescence, 24 h; note: % is set by controls: 0 for no effect and ±100 for the full control effect; nearly all actives have a fitted effect of over 55% in size
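ATXN2-luciferase reporter cells (luciferase flanked by upstream and downstream ATXN2 gene portions) were treated 24 h at 37 °C with compounds at up to 57 uM. SteadyGlo luminescence gave expression; GF-AFC fluorescence gave viability.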
TGFb inhibitor – blocks TGF-b signaling; HepG2 CAGA-GFP TGF-b/SMAD3 reporter, GFP fluorescence, 18 h; TGF-beta stimulated, 500 pg/mL final; Potency, µM (doses to about 46.1 µM), without a hit: top-dose activity, negative = inhibition, usual class: inhibitors; AID 588855; hit rate 1.2% among 410,000; note: % is set by controls: 0 for no effect and ±100 for the full control effect; nearly all actives have a fitted effect of over 65% in size
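HEPG2 CAGA-GFP reporter cells (1000/well, DMEM with 1% FBS) received compounds, then recombinant TGF-beta at 500 pg/mL final for 18 hours at 37 degrees C. Per-cell GFP summed per well was normalised to unstimulated and stimulated DMSO controls before curve fitting.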
TGFb CAGA inh – confirmation of TGF-b signaling inhibitors in HepG2 reporter cells; shares compounds with TGFb inhibitor; HepG2 CAGA-GFP TGF-b reporter, GFP fluorescence, 18 h; cells stimulated with TGF-beta, 500 pg/mL; Potency, µM (series often up to 46.1 µM), for inactives: top-dose activity, negative = inhibition, usual class: inhibitors; hit rate 63% among 1,600; note: % is set by controls: 0 for no effect and ±100 for the full control effect; nearly all actives have a fitted effect of over 65% in size
HepG2 tox-2 – counter-screen for TGF-b inhibitors: cytotoxicity in HepG2 cells; shares compounds with TGFb inhibitor; HepG2 CAGA-GFP viability, ATP luminescence, 18 h; cells stimulated with TGF-beta, 500 pg/mL; Potency, µM (series often up to 46.1 µM), for inactives: at the highest dose activity, negative = cytotoxicity, hits mostly inhibitors; hit rate 27% among 1,600; AID 720535; note: % is set by controls: 0 for no effect and ±100 for the full control effect; nearly all actives have a fitted effect of over 70% in size
TGFb CCL64 inh – orthogonal confirmation of TGF-b inhibitors in CCL64 cells | shares compounds with TGFb inhibitor | CCL64 CAGA-GFP reporter, TGF-b stimulated, GFP fluorescence, 18 h | Potency, µM (top dose mostly 46.1 µM), for inactives: at the highest dose activity, negative = inhibition, most hits filed as inhibitors | hit rate 41% among 1,600; note: nearly all actives have a fitted effect of over 65% in size
TGFb COP inh – validation of TGF-b inhibitors in HepG2 COP promoter reporter; shares compounds with TGFb inhibitor; HepG2 COP-GFP TGF-b reporter, GFP fluorescence, 18 h; cells stimulated by added recombinant TGF-beta; Potency, µM (series often up to 46.1 µM), inactives show at the highest dose activity, negative = inhibition, hits mostly inhibitors; hit rate 3% among 1,600; note: nearly all actives have a fitted effect of over 70% in size
Numbers without * were called inactive; i = inactive; u = inconclusive; x = not tested or not shown. Rows were chosen to be rich in hits. Some 3.7% of all compounds tested hit in one or more screens of this group. Calls come from the whole dose curve; as a rule, active = well fitted curve in the direction sought with a large enough effect; inconclusive = small, poorly fitted or top-dose-only effect, or another doubt; inactive = no such curve, though single readings can be large; an effect the other way counts as inactive or inconclusive. Potency is the fitted concentration of half-maximal effect.

SMILES	HepG2 tox-1	GLP-1R agonist	GLP1R inv ag	S2 tox	ATXN2 expr inh	TGFb inhibitor	TGFb CAGA inh	HepG2 tox-2	TGFb CCL64 inh	TGFb COP inh
COc1ccc2[nH]c3c(c2c1)CCN1C(=O)C(CC(=O)NCC24CC5CC(CC(C5)C2)C4)C[C@H](C(=O)N2CCOCC2)[C@@]31CCC1CCCC1 (stereo partly drawn)	12%	6%	16%	i	8%	11µM*	4.6µM*	-22%	5.8µM*	19%
COc1ccc(-c2cc3ccccc3oc2=O)cc1NC(=O)c1ccc([N+](=O)[O-])o1	-19%	4%	29%	u	9%	6.3µM*	1.8µM*	u	-27%	-2%
Cc1ccc(-c2ccc(C(=O)Nc3ccccc3)o2)c2ccccc12	-10%	-5%	u	i	-8%	u	x	x	x	x
CCN(c1ccccc1)S(=O)(=O)c1cc(C(=O)Nc2cccc(Cl)c2)ccc1F	-25%	-4%	u	u	-38%	10µM*	9.2µM*	u	15µM*	58%
Cc1c(F)cccc1NC(=O)C1CCCN1S(=O)(=O)c1ccc(F)cc1 (stereo not drawn)	-37%	x	-21%	i	-8%	-25%	x	x	x	x
COc1ccc(C(=O)Nc2nnc(S(=O)(=O)N(C)c3ccc(C)cc3)s2)cc1	-4%	x	11%	x	x	-5%	x	x	x	x
CCOC(=O)c1ccc(N2C(=O)c3n[nH]c(C)c3C2c2cccnc2)cc1 (stereo not drawn)	4%	2%	-3%	i	2%	-1%	x	x	x	x
CCOc1ccc(CCN2C(=S)N([C@@H](Cc3ccc(O)cc3)CN3CCC[C@@H]3CN3C(=S)NC[C@@H]3CC(C)C)C[C@@H]2CC(C)C)cc1	-10%	-2%	-52%	u	u	4.5µM*	u	-19%	16µM*	21%
O=C(/C=C/c1ccc(O)c([N+](=O)[O-])c1)c1ccc2ccccc2c1	-19%	2%	u	i	-19%	u	x	x	x	x
CCCCNc1c(-c2ccc(OC)c(SC3CCCCC3)c2)nc2cc(C)ccn12	-50%	1%	u	u	u	20µM*	u	u	16µM*	35%
O=[N+]([O-])c1c(Nc2ccccn2)cc(Cl)c2nonc12	-91%	-10%	u	u	28µM*	3.2µM*	4.6µM*	4.6µM*	4.6µM*	5.2µM*
O=C(c1cc(-c2ccc(Br)cc2)nc2ccccc12)N1CCN(c2ccccc2O)CC1	-2%	7%	2.5µM*	i	12%	11µM*	6.5µM*	u	u	2%
O=C(CSc1n[nH]c(-c2ccncc2)n1)Nc1ccccn1	0%	6%	10%	i	-13%	11µM*	16µM*	-1%	u	-15%
Cc1ccc2c(C)c(C(=O)N(Cc3ccccc3)C3CCS(=O)(=O)C3)oc2c1 (stereo not drawn)	-4%	19%	u	i	-9%	9%	x	x	x	x
CC(=O)N1CCN(c2ccc(NC(=O)c3ccc([N+](=O)[O-])o3)cc2Cl)CC1	i	9%	131%	u	-36%	6.3µM*	4.6µM*	18µM*	12µM*	-28%
CN1CCN(S(=O)(=O)c2ccc(Cl)cc2)CC1	2%	-6%	1%	u	11%	-9%	x	x	x	x
c1ccc2c(N=NN3CCCCC3)ccnc2c1	-16%	x	x	x	x	-1%	x	x	x	x
CCOC(=O)c1c(NC(=O)CN2CCCCC2)sc2c1CCN(C(=O)OCC)C2	-9%	18%	u	u	-29%	11µM*	13µM*	u	18µM*	26%
O=C(CN1CCN(C(=O)C2CCN(C(=O)/C=C/c3ccccc3)CC2)CC1)Nc1ccc(F)cc1	-26%	-42%	-41%	i	7%	-90%	-24%	-1%	-2%	3%
CCOC(=O)c1cnn(-c2ccc(OC)cc2)c1C1CCN(C(=O)OC(C)(C)C)CC1	-18%	1%	u	i	-24%	u	x	x	x	x
Cn1cc([N+](=O)[O-])c(C(=O)Nc2sc3c(c2C#N)CCC3)n1	17%	-3%	7%	i	x	8.9µM*	13µM*	7.3µM*	2%	70%
Cc1cccc(NC(=O)c2cccc(N3CCCS3(=O)=O)c2)c1	-12%	x	-3%	i	18%	-14%	x	x	x	x
C=CCNC(=S)N/N=C(\C)c1ccccn1	-26%	0%	0%	x	-91%	2.8µM*	10µM*	u	1.3µM*	-4%
O=S(Cc1ccc(Br)cc1)Cc1nnc(SCc2c(F)cccc2Cl)n1-c1ccccc1 (stereo not drawn)	-13%	-4%	u	i	-9%	u	12µM*	u	15µM*	40%
Clc1ccc2c(NCc3ccccn3)ccnc2c1	-30%	5%	17%	i	-29%	13µM*	2.1µM*	-26%	8.2µM*	-1%

Assay outcomes: PubChem BioAssay, National Center for Advancing Translational Sciences (NCATS)
